Screening data deposited in PubChem BioAssay by The Scripps Research Institute Molecular Screening Center.
TTR transcr act: TTR transcription activation, primary screen. activation, % at 16.7 µM. actives 1.3% (n = 92,000). SH-SY5Y TTR promoter Gaussia luciferase, luminescence; 100% = recombinant luciferase protein wells. AID 1117267;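 active = activation above the mean of all tested compounds plus 3 SD, cut at about 9.5% in these data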;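 also: cells exposed to compounds for one day before reading; 0% = median of all test compound wells on the plate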
TTR inh HuH7: HuH7 TTR transcription inhibition, counter-screen; shares compounds with TTR transcr act; HuH7 TTR promoter-Gaussia luciferase reporter, luminescence; inhibition, % at 16.7 µM; actives 4% (n = 1,100); AID 1117279;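 active = average inhibition above the solvent-only control wells' mean plus 3 SD, cut at about 15% in these data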;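 also: 0% = cells with DMSO only and 100% = cells with inhibitor control FD; inhibitors lower well luminescence so higher value means more inhibition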
TTR act confirm: human TTR transcription activation, confirmation; AID 1117280; shares compounds with TTR transcr act; SHSY5Y TTR promoter Gaussia luciferase, luminescence; 100% = purified Lucia enzyme wells, no cells; 1,100 tested, under 10 active; activation, % at 16.7 µM;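 active = mean activation above a set limit taken from the earlier primary screen, cut at about 11% in these data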;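 also: 0% = DMSO-treated cells and 100% = recombinant Lucia luciferase without cells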
An asterisk follows results filed as active. The entries come from a sample that favours hits as a whole.

How did COc1ccc(N(CC(=O)N/N=C/c2ccc(OC3CSC3)cc2)S(=O)(=O)c2ccccc2)cc1 do in these assays?
TTR transcr act: 0

What do the screens show for `CCn1c(SCC(=O)Nc2ccc(N(C)C)cc2)nnc1-c1cccc(C)c1`?
TTR transcr act: 28*

How did COc1ccc(C(F)(F)F)cc1NC(=O)C(OC(=O)CNC(=O)c1ccccc1)c1ccccc1 (stereo not drawn) do in these assays?
TTR transcr act: 1

What do the screens show for `COc1ccc(CCN=C(N)NS(=O)(=O)c2cccs2)cc1`?
TTR transcr act: 3

Results for CN(Cc1ccccc1)C(=O)OCc1cn(Cc2c(F)cccc2F)nn1 ?
TTR transcr act: -1

Results for COc1cccc(NC(=O)Nc2c(-c3ccc(C)cc3)nc3ncccn23)c1 ?
TTR transcr act: 0

What do the screens show for `CCOC(=O)C1CCN(C(=O)C(C)(C)NC(=O)Nc2ccc(Cl)cc2Cl)CC1`?
TTR transcr act: 0

What do the screens show for `O=C(NCC(c1ccco1)N1CCCC1)c1ccc(-n2cccn2)cc1` (stereo not drawn)?
TTR transcr act: -1

Results for O=C(Nc1ccccc1)c1cc2n(n1)C(C(F)(F)F)CC(C1CC1)N2 (stereo not drawn) ?
TTR transcr act: 14*; TTR inh HuH7: -15; TTR act confirm: 1

How did COc1cc(-c2cc(C(=O)OCC(=O)NC3CC3)c3ccccc3n2)cc(OC)c1OC do in these assays?
TTR transcr act: -3

How did COc1ccc(Nc2nc(C)cc(C)c2C(N)=O)cc1 do in these assays?
TTR transcr act: -2

Results for COc1cccc(C(=O)n2ccc3ccc(-c4ccc5ccn(Cc6ccccc6)c5c4)cc32)c1 ?
TTR transcr act: 5

Results for Cc1ccc(C(=O)CCC(=O)NN2C(=O)NC3(CCCCC3)C2=O)cc1 ?
TTR transcr act: -2

Results for Cc1cc(C)cc([C@H]2C[C@]34CN(C(=O)OC(C)(C)C)S(=O)(=O)[C@H]3C[C@H]2O4)c1 ?
TTR transcr act: 4

What do the screens show for `O=C(Nc1ccc2ncccc2c1)c1ccccc1`?
TTR transcr act: 1

Results for CCCCCNC(=O)C(C)Sc1ccc(Cl)cc1 (stereo not drawn) ?
TTR transcr act: 2

What do the screens show for `COc1ccc(-c2[nH]c(-c3ccc(C)cc3)nc2SCC(=O)Nc2nccs2)cc1`?
TTR transcr act: 10*; TTR inh HuH7: -12; TTR act confirm: -1

How did CC(c1cccnc1)N(C(=O)Nc1ccccc1)C1CCCCC1 (stereo not drawn) do in these assays?
TTR transcr act: 1

What do the screens show for `Nc1[nH]c(C(=O)c2ccc(Br)cc2)c(-c2ccc(Br)cc2)c1C(=O)N1CCCCC1`?
TTR transcr act: 0

What do the screens show for `CCOc1ccc(OCCCCNC(C)(C)C)cc1`?
TTR transcr act: 2

How did CCCc1nc2sc3ccccc3c(=O)c2c(=O)n1Cc1ccccc1 do in these assays?
TTR transcr act: -1

What do the screens show for `COc1ccc(/C=N/Nc2ccccc2)cc1Cn1nc(C)c([N+](=O)[O-])c1C`?
TTR transcr act: 13*; TTR inh HuH7: -16; TTR act confirm: 0

What do the screens show for `CCN(CC)CCNC(=O)Cc1nn(Cc2ccccc2)c(=O)c2ccccc12`?
TTR transcr act: 0

How did CCOC(=O)c1cccc(-c2cc(C(=O)OC)c3n(c2=O)CCC3)c1 do in these assays?
TTR transcr act: -1

Results for N#Cc1cccc(NC(=O)CN2NS(=O)(=O)c3ccccc3C2=O)c1 ?
TTR transcr act: 11*; TTR inh HuH7: -12; TTR act confirm: -1

Results for O=[N+]([O-])c1ccc2nc(CNc3nc(N4CCOCC4)nc4c3ncn4-c3ccsc3)[nH]c2c1 ?
TTR transcr act: 2

How did FC(F)(F)Oc1cccc(Cn2ccc3ccc(-c4ccc5ccn(Cc6cccc(OC(F)(F)F)c6)c5c4)cc32)c1 do in these assays?
TTR transcr act: 0

How did CC(/C=N/NC(=O)Cn1nccc1C)=C\c1ccc(C(C)C)cc1 do in these assays?
TTR transcr act: -1

What do the screens show for `Cc1ccsc1C(=O)OCC(=O)N(Cc1ccccc1)C(C)C`?
TTR transcr act: 2

How did Cc1c(Cl)cccc1NC(=S)NC(=O)c1ccccc1 do in these assays?
TTR transcr act: 9

How did COc1cccc(-c2csc(NC(=O)C3CC3)n2)c1 do in these assays?
TTR transcr act: 11*; TTR inh HuH7: 33*; TTR act confirm: -1

Results for COc1ccc(OCCNS(=O)(=O)c2ccccc2)cc1 ?
TTR transcr act: 2

What do the screens show for `Cc1ccc(S(=O)(=O)NNC(=O)c2sc(NS(=O)(=O)c3ccccc3)nc2C)cc1`?
TTR transcr act: 0

Results for O=C(COC(=O)c1ccccc1O)Nc1ccc(S(=O)(=O)N2CCCCC2)cc1 ?
TTR transcr act: -4

What do the screens show for `CCOc1cc2c(cc1OCC)C(C(=O)O)C(c1cc(OC)c(OC)c(OC)c1)N(C)C2=O` (stereo not drawn)?
TTR transcr act: 12*

What do the screens show for `CCCC(=O)OCC(=O)Nc1ccccc1Sc1ccccc1`?
TTR transcr act: 11*; TTR inh HuH7: 11; TTR act confirm: 3

Results for CCN(CC)CCOCCOc1ccccc1F ?
TTR transcr act: -1

Results for Cn1c(=O)cc(SCC(=O)NCC2CCCO2)c2ccccc21 (stereo not drawn) ?
TTR transcr act: 3

What do the screens show for `CC1(c2nnnn2-c2ccc(F)cc2)CCCC(=O)N1CCc1c[nH]c2ccccc12` (stereo not drawn)?
TTR transcr act: 0

What do the screens show for `Cc1cccc(Cn2cc(COC(=O)NCCc3c[nH]c4ccccc34)nn2)c1`?
TTR transcr act: 1

Results for O=C(Nc1cc(S(=O)(=O)N2CCOCC2)ccc1N1CCCC1)c1cc2c(s1)CCCC2 ?
TTR transcr act: 0

Results for CN1CCN(C2CN(Cc3ccccc3)S(=O)(=O)C2)CC1 (stereo not drawn) ?
TTR transcr act: 8

How did Cc1ccc(NCN2C(=O)C3CC=C(Cl)CC3C2=O)cc1 (stereo not drawn) do in these assays?
TTR transcr act: 0

How did O=C(COc1ccccc1)N=C1SC2CS(=O)(=O)CC2N1c1ccccc1 (stereo not drawn) do in these assays?
TTR transcr act: -1

How did CCCOc1ccc(C(C)=O)cc1Cc1c(O)nc(SC)[nH]c1=O do in these assays?
TTR transcr act: -2

What do the screens show for `CC(COc1ccc(C#N)cc1)CN1CCC(C(O)(c2ccccc2)c2ccccc2)CC1` (stereo not drawn)?
TTR transcr act: -1

How did CNC(C#Cc1ccccc1)c1ccccc1C(F)(F)F (stereo not drawn) do in these assays?
TTR transcr act: 4

How did COC(=O)[C@]12C[C@H](CC(=O)N3CCCCC3)C(=O)N(Cc3ccco3)C1=C[C@H](COCc1ccccc1)O[C@@H]2C do in these assays?
TTR transcr act: 0

What do the screens show for `O=C(NCCc1csc(-c2cccnc2)n1)c1ccccc1Br`?
TTR transcr act: 18*; TTR inh HuH7: -17; TTR act confirm: 1

How did Cc1ccccc1NC(=O)OC1CC2CC1[C@H]1CCCCN1[C@H]2Cc1ccccc1 (stereo partly drawn) do in these assays?
TTR transcr act: -2

What do the screens show for `COc1cccc(C2c3c(ncn(-c4ccccc4)c3=N)Oc3ccc4ccccc4c32)c1OC` (stereo not drawn)?
TTR transcr act: 2

How did O=C(NCc1ccccc1)N1CCC(Cc2ccccc2)CC1 do in these assays?
TTR transcr act: 0

How did Cn1c(NC(=O)Cc2cccs2)cc(=O)n(C)c1=O do in these assays?
TTR transcr act: 2

Results for CC(=O)N[C@@H](C)CCc1ccc(Oc2ccc(OC(C)C)nc2)cc1 ?
TTR transcr act: -2
